In PubChem BioAssay AID1159580 (chemical genetic matrix, 2015):
Among all 5,500 compounds or so, about 2,000 (36%) were called active. About 18% were inconclusive and are not listed. This is one part of the list. Unmarked numbers belong to inactive results. Cut-off read from the data, not from the text of the source: active = normalized growth mostly below about 0.91 (no sharp cut-off); inconclusive = no clear call, values can overlap the other calls; inactive = mostly above about 0.92.

Test: chemical genetic growth profiling, strain panel (AID 1159580);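 note: tested at 20 µM; growth read once vehicle control cultures reached saturation at 30 °C; 1 = growth at the plate median or of vehicle wells; lower values mean less growth of the strain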
Conditions: growth OD
[1] = S. cerevisiae deletion strains, locus YAL013W, strain DEP1, hits give low values
[2] = S. cerevisiae deletion strains, locus YDR150W, strain NUM1, hits give low values
[3] = S. cerevisiae deletion strains, locus YGR078C, strain PAC10, hits give low values
[4] = S. cerevisiae deletion strains, locus YGR229C, strain SMI1, hits give low values
[5] = S. cerevisiae deletion strains, locus YMR307W, strain GAS1, hits give low values
[6] = S. cerevisiae deletion strains, locus YNL153C, strain GIM3, hits give low values
[7] = S. cerevisiae deletion strains, locus YNL322C, strain KRE1, hits give low values
[8] = S. cerevisiae deletion strains, locus YPL055C, strain LGE1, hits give low values
[9] = S. cerevisiae deletion strains, locus YPL241C, strain CIN2, hits give low values
[10] = S. cerevisiae deletion strains, locus YDL101C, strain DUN1, hits give low values
[11] = S. cerevisiae deletion strains, locus YHR030C, strain SLT2, hits give low values
[12] = S. cerevisiae deletion strains, locus YBR229C, strain ROT2, hits give low values
[13] = S. cerevisiae deletion strains, locus YDL134C, strain PPH21, hits give low values
[14] = S. cerevisiae deletion strains, locus YEL061C, strain CIN8, hits give low values
[15] = S. cerevisiae deletion strains, locus YHR087W, strain rtc3, hits give low values
[16] = S. cerevisiae deletion strains, locus YJR043C, strain POL32, hits give low values
[17] = S. cerevisiae deletion strains, locus YJR075W, strain HOC1, hits give low values
[18] = S. cerevisiae deletion strains, locus YLR039C, strain RIC1, hits give low values
[19] = S. cerevisiae deletion strains, locus YLR058C, strain SHM2 (second series), hits give low values
[20] = S. cerevisiae deletion strains, locus YLR085C, strain ARP6, hits give low values
[21] = S. cerevisiae deletion strains, locus YLR262C, strain YPT6, hits give low values
[22] = S. cerevisiae deletion strains, locus YML094W, strain GIM5, hits give low values
[23] = S. cerevisiae deletion strains, locus YMR219W, strain ESC1, hits give low values
[24] = S. cerevisiae deletion strains, locus YMR263W, strain SAP30, hits give low values
[25] = S. cerevisiae deletion strains, locus YNL298W, strain CLA4 (second series), hits give low values
[26] = S. cerevisiae deletion strains, locus YNR030W, strain Alg12, hits give low values
[27] = S. cerevisiae deletion strains, locus YPR135W, strain CTF4, hits give low values

Compound `CCCC[N+]1(C)C2CC(OC(=O)[C@H](CO)c3ccccc3)CC1C1OC12` (stereo not given in full) has a normalized growth [1] of 1, a normalized growth (S. cerevisiae deletion strains, locus YAL040C, strain CLN3, hits give low values) of 1.05 and a normalized growth (S. cerevisiae deletion strains, locus YCL061C, strain MRC1 (second series), hits give low values) of 0.996. The normalized growth [2] was 1, the normalized growth (S. cerevisiae deletion strains, locus YDR363W, strain ESC2, hits give low values) was 0.999 and the normalized growth (S. cerevisiae deletion strains, locus YER002W, strain NOP16, hits give low values) was 1.01. It also gave a normalized growth [3] of 0.989, a normalized growth [4] of 1.02 and a normalized growth [5] of 0.976. It also gave a normalized growth [6] of 0.987, a normalized growth (S. cerevisiae deletion strains, locus YNL175C, strain NOP13, hits give low values) of 1.02 and a normalized growth (S. cerevisiae deletion strains, locus YNL197C, strain WHI3, hits give low values) of 0.989. It also gave a normalized growth (S. cerevisiae deletion strains, locus YNL224C, strain SQS1, hits give low values) of 0.99, a normalized growth [7] of 0.998 and a normalized growth (S. cerevisiae deletion strains, locus YOR083W, strain WHI5 (second series), hits give low values) of 0.99. For the same compound, the normalized growth [8] was 0.987 and the normalized growth [9] was 1.

Work on `O=C(Nc1c(Br)c(C2CC2)nn1-c1ccccc1)C(Cl)(Cl)Cl` yielded a normalized growth (S. cerevisiae deletion strains, locus YAR019C, strain CDC15, hits give low values) of 0.92, a normalized growth (S. cerevisiae deletion strains, locus YBL105C, strain PKC1, hits give low values) of 0.913 and a normalized growth (S. cerevisiae deletion strains, locus YBR135W, strain CKS1, hits give low values) of 0.914. It also gave a normalized growth (S. cerevisiae deletion strains, locus YBR136W, strain MEC1, hits give low values) of 0.923, a normalized growth (S. cerevisiae deletion strains, locus YBR160W, strain CDC28, hits give low values) of 0.92 and a normalized growth (S. cerevisiae deletion strains, locus YDL017W, strain CDC7, hits give low values) of 0.929. The normalized growth (S. cerevisiae deletion strains, locus YDL028C, strain MPS1, hits give low values) was 0.93, the normalized growth [10] was 0.927 and the normalized growth (S. cerevisiae deletion strains, locus YDL108W, strain KIN28, hits give low values) was 0.925. It also gave a normalized growth (S. cerevisiae deletion strains, locus YDL132W, strain cdc53, hits give low values) of 0.917, a normalized growth (S. cerevisiae deletion strains, locus YDL214C, strain PRR2, hits give low values) of 0.897 and a normalized growth (S. cerevisiae deletion strains, locus YDR052C, strain DBF4, hits give low values) of 0.918. For the same compound, the normalized growth (S. cerevisiae deletion strains, locus YDR054C, strain cdc34, hits give low values) was 0.921, the normalized growth (S. cerevisiae deletion strains, locus YDR226W, strain ADK1, hits give low values) was 0.909 and the normalized growth (S. cerevisiae deletion strains, locus YDR477W, strain SNF1, hits give low values) was 0.826. For the same compound, the normalized growth (S. cerevisiae deletion strains, locus YER123W, strain YCK3, hits give low values) was 0.769, the normalized growth (S. cerevisiae deletion strains, locus YER133W, strain GLC7, hits give low values) was 0.802 and the normalized growth (S. cerevisiae deletion strains, locus YFL009W, strain cdc4, hits give low values) was 0.92. It also gave a normalized growth (S. cerevisiae deletion strains, locus YFL029C, strain CAK1, hits give low values) of 0.92, a normalized growth (S. cerevisiae deletion strains, locus YFR003C, strain YPI1, hits give low values) of 0.922 and a normalized growth (S. cerevisiae deletion strains, locus YFR019W, strain FAB1, hits give low values) of 0.932. For the same compound, the normalized growth (S. cerevisiae deletion strains, locus YFR028C, strain CDC14, hits give low values) was 0.908, the normalized growth (S. cerevisiae deletion strains, locus YGR040W, strain KSS1, hits give low values) was 0.784 and the normalized growth (S. cerevisiae deletion strains, locus YGR052W, strain FMP48, hits give low values) was 0.856. The normalized growth (S. cerevisiae deletion strains, locus YGR092W, strain DBF2, hits give low values) was 0.693, the normalized growth [11] was 0.896 and the normalized growth (S. cerevisiae deletion strains, locus YHR079C, strain IRE1, hits give low values) was 0.919. The normalized growth (S. cerevisiae deletion strains, locus YHR082C, strain KSP1, hits give low values) was 0.919, the normalized growth (S. cerevisiae deletion strains, locus YHR205W, strain SCH9, hits give low values) was 0.821 and the normalized growth (S. cerevisiae deletion strains, locus YIL147C, strain SLN1, hits give low values) was 0.932. It also gave a normalized growth (S. cerevisiae deletion strains, locus YJL095W, strain BCK1, hits give low values) of 0.824, a normalized growth (S. cerevisiae deletion strains, locus YJL128C, strain PBS2, hits give low values) of 0.908 and a normalized growth (S. cerevisiae deletion strains, locus YJL157C, strain FAR1, hits give low values) of 0.904. The normalized growth (S. cerevisiae deletion strains, locus YJR016C, strain ILV3, hits give low values) was 0.929, the normalized growth (S. cerevisiae deletion strains, locus YJR066W, strain TOR1 (second series), hits give low values) was 0.832 and the normalized growth (S. cerevisiae deletion strains, locus YJR066W, strain TOR1, hits give low values) was 0.86. For the same compound, the normalized growth (S. cerevisiae deletion strains, locus YKL048C, strain ELM1, hits give low values) was 0.802 (active), the normalized growth (S. cerevisiae deletion strains, locus YKL067W, strain YNK1, hits give low values) was 0.897 and the normalized growth (S. cerevisiae deletion strains, locus YKL101W, strain HSL1, hits give low values) was 0.882. The normalized growth (S. cerevisiae deletion strains, locus YKL193C, strain SDS22, hits give low values) was 0.921, the normalized growth (S. cerevisiae deletion strains, locus YKL203C, strain TOR2, hits give low values) was 0.879 and the normalized growth (S. cerevisiae deletion strains, locus YLR113W, strain HOG1, hits give low values) was 0.858 (active). For the same compound, the normalized growth (S. cerevisiae deletion strains, locus YLR133W, strain CKI1, hits give low values) was 0.871, the normalized growth (S. cerevisiae deletion strains, locus YLR403W, strain SFP1, hits give low values) was 0.714 and the normalized growth (S. cerevisiae deletion strains, locus YML070W, strain DAK1, hits give low values) was 0.901. For the same compound, the normalized growth (S. cerevisiae deletion strains, locus YMR001C, strain CDC5, hits give low values) was 0.922, the normalized growth (S. cerevisiae deletion strains, locus YMR205C, strain PFK2 (second series), hits give low values) was 0.883 and the normalized growth (S. cerevisiae deletion strains, locus YMR277W, strain FCP1, hits give low values) was 0.915. The normalized growth (S. cerevisiae deletion strains, locus YNL006W, strain LST8, hits give low values) was 0.921, the normalized growth (S. cerevisiae deletion strains, locus YNL020C, strain ARK1, hits give low values) was 0.878 and the normalized growth (S. cerevisiae deletion strains, locus YNL161W, strain CBK1, hits give low values) was 0.925. It also gave a normalized growth (S. cerevisiae deletion strains, locus YNL183C, strain NPR1, hits give low values) of 0.864, a normalized growth (S. cerevisiae deletion strains, locus YNL207W, strain RIO2, hits give low values) of 0.928 and a normalized growth (S. cerevisiae deletion strains, locus YNL222W, strain SSU72, hits give low values) of 0.928. For the same compound, the normalized growth (S. cerevisiae deletion strains, locus YNL307C, strain MCK1 (second series), hits give low values) was 0.812, the normalized growth (S. cerevisiae deletion strains, locus YOL078W, strain AVO1, hits give low values) was 0.912 and the normalized growth (S. cerevisiae deletion strains, locus YOL136C, strain PFK27, hits give low values) was 0.895. For the same compound, the normalized growth (S. cerevisiae deletion strains, locus YOR061W, strain CKA2, hits give low values) was 0.872, the normalized growth (S. cerevisiae deletion strains, locus YOR119C, strain RIO1, hits give low values) was 0.822 and the normalized growth (S. cerevisiae deletion strains, locus YOR231W, strain MKK1, hits give low values) was 0.898. The normalized growth (S. cerevisiae deletion strains, locus YOR329C, strain SCD5, hits give low values) was 0.925, the normalized growth (S. cerevisiae deletion strains, locus YPL031C, strain PHO85, hits give low values) was 0.814 and the normalized growth (S. cerevisiae deletion strains, locus YPL153C, strain RAD53, hits give low values) was 0.82. It also gave a normalized growth (S. cerevisiae deletion strains, locus YPL204W, strain HRR25, hits give low values) of 0.735, a normalized growth (S. cerevisiae deletion strains, locus YPL209C, strain IPL1, hits give low values) of 0.922 and a normalized growth (S. cerevisiae deletion strains, locus YPL256C, strain CLN2, hits give low values) of 0.961. The normalized growth (S. cerevisiae deletion strains, locus YPR025C, strain CCL1, hits give low values) was 0.923, the normalized growth (S. cerevisiae deletion strains, locus YPR106W, strain ISR1, hits give low values) was 0.935 and the normalized growth (S. cerevisiae deletion strains, locus YPR111W, strain DBF20, hits give low values) was 0.925. For the same compound, the normalized growth (S. cerevisiae deletion strains, strain NNK1, hits give low values) was 0.944 and the normalized growth (S. cerevisiae deletion strains, strain TSCII, hits give low values) was 0.92.

`Cc1cc(NC(=O)C(Cl)(Cl)Cl)n(-c2ccccc2)n1` showed a normalized growth [1] of 0.984, a normalized growth [12] of 0.987 and a normalized growth [10] of 0.995. It also gave a normalized growth [13] of 0.936, a normalized growth [2] of 0.898 and a normalized growth [14] of 0.994. It also gave a normalized growth [3] of 0.984, a normalized growth [11] of 0.888 and a normalized growth [15] of 0.97. The normalized growth (S. cerevisiae deletion strains, locus YJL187C, strain SWE1, hits give low values) was 0.979, the normalized growth [16] was 0.987 and the normalized growth [17] was 1. The normalized growth [18] was 0.678 (active), the normalized growth [19] was 0.985 and the normalized growth [20] was 0.948. For the same compound, the normalized growth [21] was 0.728 (active), the normalized growth [22] was 1.02 and the normalized growth [23] was 0.991. The normalized growth [24] was 0.982, the normalized growth [5] was 1.02 and the normalized growth (S. cerevisiae deletion strains, locus YNL128W, strain TEP1, hits give low values) was 0.975. For the same compound, the normalized growth [6] was 1, the normalized growth [25] was 0.978 and the normalized growth [7] was 0.97. It also gave a normalized growth [26] of 0.974, a normalized growth (S. cerevisiae deletion strains, locus YOL006C, strain TOP1, hits give low values) of 0.864 and a normalized growth [8] of 1.04. For the same compound, the normalized growth [9] was 1, the normalized growth [27] was 0.838 and the normalized growth (S. cerevisiae strains, strain wild type, hits give low values) was 0.96.

`CC(=O)Nc1cccc(-n2nnc(SCc3ccccc3)n2)c1` showed a normalized growth [1] of 1.02, a normalized growth [12] of 1.01 and a normalized growth (S. cerevisiae deletion strains, locus YCL061C, strain MRC1, hits give low values) of 1.03. The normalized growth [10] was 0.995, the normalized growth [13] was 0.988 and the normalized growth [2] was 1.03. It also gave a normalized growth [14] of 1, a normalized growth [3] of 1.02 and a normalized growth [4] of 0.986. For the same compound, the normalized growth [11] was 1.06, the normalized growth [15] was 0.988 and the normalized growth [16] was 1.02. It also gave a normalized growth [17] of 1.03, a normalized growth [18] of 0.976 and a normalized growth [19] of 0.997. For the same compound, the normalized growth [20] was 0.949, the normalized growth [21] was 1.1 and the normalized growth [22] was 0.982. The normalized growth [23] was 0.993, the normalized growth [24] was 1.01 and the normalized growth [6] was 1.02. It also gave a normalized growth [25] of 1.01, a normalized growth [7] of 1.01 and a normalized growth [26] of 1.01. The normalized growth [8] was 0.968, the normalized growth [9] was 0.958 and the normalized growth [27] was 1.08.
